High-throughput results from PubChem BioAssay.
KB-V1 cytotox: kills drug-selected multidrug resistant KB-V1 cells. AID 1347076. KB-V1 MDR cells viability, CellTiter-Glo, 72 h. actives 3.4% (n = 400,000). Potency, µM (top dose mostly 46.1 µM), most hits filed as cytotoxic; further: on the % scale 0 is the no-effect control and ±100 the full control effect; nearly all actives have a fitted effect of over 60% in size
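Compound-treated KB-V1 multidrug-resistant cells, 72 h, 37 degrees C; viability by CellTiter-Glo. Fitted qHTS curves give the values.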
MCF10A rerep: inducers of DNA re-replication in MCF 10A breast cells; MCF 10A DNA re-replication, Hoechst nuclear intensity, 48 h; Potency, µM (highest dose often 46.1 µM), inactives show top-dose activity, positive = re-replication, most hits filed as activators; actives 2.9% (n = 350,000); AID 624296; further: % of control where 0% means no effect; nearly all actives have a fitted effect of over 50% in size
HT1080 IDH1KD tx: toxicity to HT-1080 IDH1 knockdown cells (counter line) | HT-1080 IDH1 knockdown viability, ATP luminescence, 48 h | Potency, µM (doses to about 46.1 µM), for the others: top-dose activity, negative = toxicity, actives largely listed as cytotoxic | actives 2% (n = 360,000) | AID 686971;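 further: 0% = DMSO wells and -100% = cell-free medium wells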
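Luminescent ATP read-out (CellTiter-Glo, 10 min at room temperature) after 48 h compound exposure at 37 °C gave viability of IDH1-knockdown HT-1080 cells. Activity was normalised to DMSO and cell-free wells, then fitted as concentration-response curves.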
KB-3-1 tox: kills parental KB-3-1 adenocarcinoma cells; KB-3-1 viability, CellTiter-Glo ATP luminescence, 72 h; Potency, µM (top dose mostly 46.1 µM), actives largely listed as cytotoxic; actives 1.4% (n = 400,000); AID 1347075; further: on the % scale 0 is the no-effect control and ±100 the full control effect; nearly all actives have a fitted effect of over 60% in size
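Cells are dispensed, compounds pinned in, plates held at 37 °C for 72 h, then CellTiter-Glo is added and luminescence read after 10 minutes. Cell line: parental KB-3-1 in phenol-red-free DMEM, 10% FBS.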
HT1080NT lethal: kills 2HG-producing HT-1080-NT fibrosarcoma cells. Potency, µM (highest dose often 46.1 µM), without a hit: top-dose activity, negative = less viability, usual class: cytotoxic. actives 1.6% (n = 360,000). HT-1080-NT fibrosarcoma viability, CellTiter-Glo ATP luminescence, 48 h;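 further: NT is the 2HG producing partner of a matched IDH1 knockdown line; 0% = DMSO-treated cells and -100% = media-only wells without cells; nearly all actives have a fitted effect of over 55% in size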
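Viability of the 2HG-overproducing fibrosarcoma line after 48 hours of compound exposure at 37 degrees C was determined by luminescence with CellTiter-Glo, and concentration-effect curves were then fitted and categorized.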
SW480 rerep: induces DNA re-replication in SW480 colon adenocarcinoma cells; SW480 DNA re-replication, Hoechst DNA content imaging, 48 h; Potency, µM (highest dose often 46.1 µM), for inactives: at the highest dose re-replication activation, actives largely listed as activators; actives 1.8% (n = 340,000); AID 624297; further: % of control where 0% means no effect; nearly all actives have a fitted effect of over 55% in size
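Hoechst fluorescence of nuclei (405 nm excitation, 500-530 nm emission) measured by plate-scanning imager after 48 hr compound exposure at 37 C; re-replication scored as increased number of nuclei with elevated intensity.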
* = called active by the depositor; i = inactive; ? = inconclusive; . = no result given; [ ] = dose if it differs, or a comment. The list is not random: actives were taken first. Their share in the collection is about 7.9%. The call rests on the fitted dose curve; in most records, active means well fitted curve in the direction sought with a large enough effect; inconclusive means small, poorly fitted or top-dose-only effect, or another doubt; inactive means no such curve, though single readings can be large; an effect the other way counts as inactive or inconclusive. Potency means the concentration at half of the fitted maximal effect.

SMILES	KB-V1 cytotox	MCF10A rerep	HT1080 IDH1KD tx	KB-3-1 tox	HT1080NT lethal	SW480 rerep
Cc1cccc(OCC(=O)Nc2cccc3cccnc23)c1C	i	.	.	i	.	.
O=C(NCc1ccc(Cl)cc1)c1ccc(-c2ccccc2C(F)(F)F)o1	i	23µM*	-4%	i	14%	0%
CCCCn1c(SCc2nc(N)nc(N3CCCCC3)n2)nc2c1c(=O)n(C)c(=O)n2C	8.2µM*	-43%	12%	i	16%	?
CCOc1ccc(NC(=O)Cc2coc3ccc(C)cc23)cc1	i	.	.	i	.	.
CCCN1C(=O)C2(c3ccccc31)c1c(oc3ccccc3c1=O)C(=O)N2CCO (stereo not given)	i	.	.	i	.	.
Cc1ccccc1CS(=O)(=O)c1nnc([C@H](Cc2ccccc2)NC(=O)OC(C)(C)C)o1	?	?	1.8µM*	i	5µM*	?
CC(C)n1cc(CN2CCC(C(=O)Nc3cccc(-c4cccc(Cl)c4)c3)CC2)cn1	?	18µM*	?	?	18µM*	3.3µM*
O=C(c1ccc(CNS(=O)(=O)c2ccccc2)cc1)N1CCN(Cc2ccccc2)CC1	4.6µM*	28%	?	18µM*	?	21%
CC(=O)c1cccc(S(=O)(=O)N2CCC(C(=O)N(C)Cc3ccc(Cl)s3)CC2)c1	i	7%	1%	i	-8%	-17%
CCNC(=O)C1(C)CCN1CCC(=O)c1ccc(Br)cc1 (stereo not given)	i	.	5%	i	14%	.
CCC1(CC)NC(=O)N(CC(=O)NC(=O)NCc2ccccc2)C1=O	i	4%	8%	i	-7%	-5%
COc1ccc(Nc2nc(-c3c[nH]c4ccccc34)cs2)cc1	i	16µM*	14%	?	4%	?
CC[C@H](C)C1OC(=O)[C@@H](C)[C@@H](CC)NC(=O)[C@H](C)N(C)C(=O)C(C)(C)C(=O)C(C)NC(=O)[C@H](Cc2ccc(OC)cc2)N(C)C(=O)[C@H](C(C)C)N(C)C(=O)CNC(=O)[C@H](CC(C)C)N(C)C(=O)CNC1=O (stereo not given in full)	i	.	0.18µM*	0.21µM*	0.26µM*	.
N#C/C(=C/c1ccc(N2CCCCC2)o1)c1cccc(F)c1	i	7.3µM*	4µM*	i	?	8.2µM*
COc1cccc2[nH]c3c(N4CCCC(C)C4)ncnc3c12 (stereo not given)	6.5µM*	4%	-4%	i	5%	-6%
O=C(NC(=S)Nc1ccccn1)c1cc(-c2ccccc2)nc2ccccc12	16µM*	8%	0%	i	-2%	?
Cn1nccc1C(=O)c1ccc(Cl)cc1	i	-15%	11%	i	1%	-14%
Cn1c(=O)[nH]c(=O)c2c1nc1n2CCN1c1ccccc1	i	.	.	i	.	.
Cc1ccc(C)c(/C=C/C(=O)c2ccccc(=O)c2O)c1	8.2µM*	18µM*	15µM*	12µM*	?	-651%
Cc1ccc(S(=O)(=O)c2c(N)n(CCCN(C)C)c3nc4ccccc4nc23)cc1	i	21µM*	-13%	i	-10%	23µM*
CCc1nc(N2CCCC(C)C2)c2oc3ccccc3c2n1 (stereo not given)	5.2µM*	?	?	?	?	20%
CCOc1ccc(CNS(=O)(=O)c2ccc(-c3coc(C)n3)cc2)cc1OC	23µM*	.	.	?	.	.
CC(C#Cc1ccc2c(c1)COc1c3ccccc3nn1-2)OC(C)(C)C (stereo not given)	?	-5%	13%	?	15%	-18%
COc1ccc(N(CC(=O)NCCSC2CCCCC2)S(=O)(=O)c2ccccc2)cc1OC	.	13%	0%	.	-1%	10%
CCOC(=O)CN1C(=O)S/C(=C/c2ccc(C)o2)C1=O	i	0%	1%	i	17%	-1%
SMILES	KB-V1 cytotox	MCF10A rerep	HT1080 IDH1KD tx	KB-3-1 tox	HT1080NT lethal	SW480 rerep
CCOC(=O)c1ccccc1NC(=O)C1CCN(c2ncnc3sc(C)c(C)c23)CC1	23µM*	?	-6%	?	-5%	-10%
CCOC(=O)N1CCN(S(=O)(=O)c2ccc(C(=O)NNc3nc4c(C)cc(C)cc4s3)cc2)CC1	?	?	?	?	?	5.8µM*
CS(=O)(=O)Nc1cccc(NC(=O)C2Cc3c(-c4cccc(F)c4)ccnc3O2)c1 (stereo not given)	?	.	?	6.5µM*	2.1µM*	.
CC[C@@H]1C(c2cccc(C)c2)=NN(c2ccccc2)[C@H]1C(=O)N1CCOC1=O	i	?	-12%	i	-21%	-6%[9.22 µM]
C[C@@H]1CCC(=O)N(CC[C@H](Sc2ccc(Br)cc2)c2ccccc2)CC1	?	-33%	?	?	?	16%
COc1ccc(NC(=O)COc2ccccc2Cc2ccccc2)cc1S(N)(=O)=O	10µM*	6%	-25%	16µM*	-9%	-7%
O=C(C1=C[C@@H](C2CC2)C[C@@H](OCc2ccc(CO)cc2)O1)N1CCOCC1	i	8%	9%	i	29%	-11%
Cn1nnnc1SCc1nnc(-c2ccccc2Br)o1	i	-3%	4%	i	5%	1%
Cc1ccc(C(=O)COC(=O)C(Cc2c[nH]c3ccccc23)NC(=O)c2ccc(C(C)(C)C)cc2)cc1 (stereo not given)	i	.	.	i	.	.
Cc1cc(C)c2c(=O)[nH]c(SCC(=O)c3ccc(C(C)C)cc3)nc2n1	16µM*	?	12%	i	11%	-6%
CN1CCN([C@H]2CS(=O)(=O)N[C@@H]2COCc2ccccc2)CC1	i	.	3%	i	27%	.
O=C(c1ccccc1)c1ccc(OCCCN2CCCC2)cc1	i	?	4%	i	17%	-1%
CCOC(=O)c1sc2nc(C3CC3)cc(-c3ccc(F)cc3)c2c1N	15µM*	?	8%	i	15%	18µM*
Cc1cccc(N2CCN(C(=O)c3c(-c4ccccc4)noc3C)CC2)c1C	3.7µM*	3.7µM*	1.3µM*	?	1.2µM*	?
